According to PubChem BioAssay (Tox21):
Records with an inconclusive call do not appear. A number with no mark means an inactive call. Calls follow the shape of the dose curve; as a rule, active = well fitted cell-killing curve with a large enough effect in the repeat runs; inconclusive = weak or mixed curves; inactive = flat fitted curve, though single readings scatter.

Experiment: qHTS assay to identify small molecule antagonists of the estrogen receptor beta (ER-beta) signaling pathway - cell viability counter screen (AID 1259382); also: nearly all actives have a fitted effect of over 55% in size
Details: ER-beta-UAS-bla HEK293T viability, CellTiter-Glo luminescence, 16 h; series mostly up to 92.4 µM; activity change, negative = cytotoxicity: at the top concentration
From the text: U.S. Tox21 Program National Center for Advancing Translational Sciences [NCATS] NIH Chemical Genomics Center [NCGC] U.S. Environmental Protection Agency [EPA] National Institutes of Environmental Health Sciences [NIEHS] National Toxicology Program [NTP] U.S. Food and Drug Administration [FDA] Tox21 Assay Overview: Estrogen receptor (ER), a nuclear hormone receptor, plays an important role in development, metabolic homeostasis and reproduction. Two subtypes of ER, ER-alpha and ER-beta, have similar expression patterns with some uniqueness in both types. Endocrine disrupting chemicals (EDCs) and their interactions with steroid hormone receptors like ER causes disruption of normal endocrine function. To identify the compounds that inhibit ER signaling, an ER-beta-UAS-bla GripTite cell line (Life Technologies, Madison, WI, USA) containing a beta-lactamase reporter gene under the control of an UAS response element was used to screen Tox21 10K compound library. The cytotoxicity of the Tox21 compound library against the ER-beta-bla cell line was tested in parallel by measuring the cell viability using CellTiter-Glo assay in the same wells.
Tox21 Assay Protocol Summary: ER-beta-UAS-bla HEK293T cells were dispensed at 2,000 cells/4 uL of assay medium containing 2% charcoal stripped FBS per well into black wall/clear-bottom 1536-well plates using a Multidrop Combi (ThermoFisher Scientific, Waltham, MA) dispenser. After the assay plates were incubated at a 37C and 5% CO2 for 6 hr, 23 nL of compounds dissolved in DMSO, positive controls or DMSO only was transferred to the assay plate by a Pintool station (Kalypsys, San Diego, CA), followed by addition of 1 uL (1nM as final concentration) of 17-beta-estradiol (E2) in assay medium using a Flying Reagent Dispenser (FRD, Aurora Discovery, San Diego, CA). The plates were incubated at 37C and 5% CO2 for 16 hr. Then 1 uL of LiveBLAzer B/G FRET substrate was added using a Flying Reagent Dispenser, the plates were incubated at room temperature for 2 hours, and fluorescence intensity was measured by an Envision plate reader (PerkinElmer, Shelton, CT). For cell viability readout that measures cytotoxicity, 4 uL/well of CellTiter-Glo reagent was added into the assay plates using a FRD. After 30 min incubation at room temperature, the luminescence intensity in the plates was measured using a ViewLux (PerkinElmer) plate reader.
% is scaled to controls: 0 for no effect and ±100 for the full control effect.

Q: With `CCN(CC)c1ccc(C(=C2C=CC(=[N+](CC)CC)C=C2)c2cc(S(=O)(=O)O)ccc2S(=O)(=O)[O-])cc1` as the compound, how does the “activity change, negative = cytotoxicity” value read?
A: -16.4% [at 42.5 µM]

Q: Which “activity change, negative = cytotoxicity” value does the source give for `CCCC(=O)Nc1ccc(O)c(C(C)=O)c1` here?
A: 11.8% [at 42.5 µM]

Q: Which “activity change, negative = cytotoxicity” value does the source give for `O=C1OC(CN2CCOCC2)CN1/N=C/c1ccc([N+](=O)[O-])o1` (stereo not given) here?
A: -11% [at 42.5 µM]

Q: Which “activity change, negative = cytotoxicity” value does the source give for `O=C(O)CC(=O)C(=O)O` here?
A: 6.97%

Q: Which “activity change, negative = cytotoxicity” value does the source give for `O=C1CCC(=O)O1` here?
A: 5.57%

Q: With `CC1CCC(=O)C1=O` (stereo not given) as the compound, how does the “activity change, negative = cytotoxicity” value read?
A: -1.97%

Q: Which “activity change, negative = cytotoxicity” value does the source give for `CCCCCCCN` here?
A: 7.9%

Q: Which activity change, negative = cytotoxicity does the source give for `CC(CSC(=O)c1ccccc1)C(=O)N1C[C@@H](Sc2ccccc2)C[C@H]1C(=O)O` (stereo not given in full) here?
A: 5.8% [at 19 µM]

Q: For `Cn1c(=O)cc(Oc2ccc(F)cc2F)c2cnc(NCC(C)(C)O)nc21`, which “activity change, negative = cytotoxicity” value is on record?
A: 1.88%

Q: For `CCCCCCCC#N`, which “activity change, negative = cytotoxicity” value is on record?
A: -4.49%

Q: Which “activity change, negative = cytotoxicity” value does the source give for `c1ccc(CNCCNCc2ccccc2)cc1` here?
A: -12.5% [at 42.5 µM]

Q: With `COS(=O)(=O)C(F)(F)F` as the compound, how does the “activity change, negative = cytotoxicity” value read?
A: -13.8%

Q: Which “activity change, negative = cytotoxicity” value does the source give for `CCC(Cl)CCC(Cl)C(Cl)CC(Cl)C(Cl)C(Cl)CCl` (stereo not given) here?
A: -1.58%

Q: For `OC(CN1CCC(Cc2ccc(F)cc2)CC1)c1ccc(Cl)cc1` (stereo not given), which “activity change, negative = cytotoxicity” value is on record?
A: -0.619% [at 42.5 µM]

Q: With `COCC(C)OC(C)=O` (stereo not given) as the compound, how does the “activity change, negative = cytotoxicity” value read?
A: 15.2%

Q: For `ClCCOCCOCCCl`, which “activity change, negative = cytotoxicity” value is on record?
A: 7.15%

Q: Which “activity change, negative = cytotoxicity” value does the source give for `Cc1ncc(CO)c(C=O)c1O` here?
A: 2.58% [at 42.5 µM]

Q: Which activity change, negative = cytotoxicity does the source give for `Cc1[nH]c(C)c(Cl)c(=O)c1Cl` here?
A: 0.273% [at 19 µM]

Q: With `C[N+]1(C)CCC(OC(=O)C(O)(c2ccccc2)C2CCCC2)C1` (stereo not given) as the compound, how does the “activity change, negative = cytotoxicity” value read?
A: 2.64% [at 42.5 µM]

Q: Which “activity change, negative = cytotoxicity” value does the source give for `CCOC(=O)C(O)c1ccccc1` (stereo not given) here?
A: 4.97% [at 42.5 µM]

Q: With `COc1cc(C(=O)OCCCN2CCCN(CCCOC(=O)c3cc(OC)c(OC)c(OC)c3)CC2)cc(OC)c1OC` as the compound, how does the “activity change, negative = cytotoxicity” value read?
A: -14.6% [at 42.5 µM]

Q: With `C[N+](C)(C)CCOC(=O)CCC(=O)OCC[N+](C)(C)C` as the compound, how does the “activity change, negative = cytotoxicity” value read?
A: 2.24% [at 42.5 µM]

Q: With `CCOc1ccc(O)cc1` as the compound, how does the “activity change, negative = cytotoxicity” value read?
A: -6.45%

Q: Which “activity change, negative = cytotoxicity” value does the source give for `O=C(O)c1ccc(-n2nc(-c3ccccc3O)nc2-c2ccccc2O)cc1` here?
A: -1.38% [at 42.5 µM]

Q: For `CCOc1ccc(N=Nc2ccc(/C=C/c3ccc(N=Nc4ccc(OCC)cc4)cc3S(=O)(=O)O)c(S(=O)(=O)O)c2)cc1`, which “activity change, negative = cytotoxicity” value is on record?
A: -12%

Q: With `COc1cc2nc(N3CCN(C(=O)C4COc5ccccc5O4)CC3)nc(N)c2cc1OC` (stereo not given) as the compound, how does the “activity change, negative = cytotoxicity” value read?
A: -17.5% [at 42.5 µM]

Q: For `COc1ccc(-c2nc3ccc(C4=NNC(=O)CC4C)cc3[nH]2)cc1` (stereo not given), which “activity change, negative = cytotoxicity” value is on record?
A: -9.94% [at 42.5 µM]

Q: With `C/C=C(/C(=C/C)c1ccc(OC(C)=O)cc1)c1ccc(OC(C)=O)cc1` as the compound, how does the “activity change, negative = cytotoxicity” value read?
A: 9.16% [at 42.5 µM]

Q: With `O=C(O)c1ccccc1Cl` as the compound, how does the “activity change, negative = cytotoxicity” value read?
A: -0.607%

Q: For `COC(C)OC`, which “activity change, negative = cytotoxicity” value is on record?
A: 3.68%

Q: Which “activity change, negative = cytotoxicity” value does the source give for `O=C(OCCCCCCOC(=O)c1ccccc1)c1ccccc1` here?
A: -7.25%

Q: With `C#Cc1cccc(Nc2ncnc3cc(OCCOC)c(OCCOC)cc23)c1` as the compound, how does the “activity change, negative = cytotoxicity” value read?
A: -25.5% [at 42.5 µM]

Q: With `CN(C)CCN(Cc1ccccc1)c1ccccn1` as the compound, how does the “activity change, negative = cytotoxicity” value read?
A: -21.9% [at 42.5 µM]

Q: For `CCC(C)(C)CC`, which “activity change, negative = cytotoxicity” value is on record?
A: -6.19%

Q: For `Cc1nn(C)c(Oc2ccccc2)c1/C=N/OCc1ccc(C(=O)OC(C)(C)C)cc1`, which “activity change, negative = cytotoxicity” value is on record?
A: -6.06%

Q: Which “activity change, negative = cytotoxicity” value does the source give for `O=C(OCCc1ccccc1)c1ccccc1` here?
A: 1.4%

Q: For `CCOc1ccc(N)c([N+](=O)[O-])c1`, which “activity change, negative = cytotoxicity” value is on record?
A: 0.361%

Q: With `Nc1c(CC(=O)O)cccc1C(=O)c1ccc(Br)cc1` as the compound, how does the “activity change, negative = cytotoxicity” value read?
A: 4.08% [at 42.5 µM]

Q: With `CCOC(=O)COC(=O)c1cc(Oc2ccc(C(F)(F)F)cc2Cl)ccc1[N+](=O)[O-]` as the compound, how does the “activity change, negative = cytotoxicity” value read?
A: 4.29%

Q: With `CCC(=O)O[C@]1(C(=O)CCl)[C@@H](C)C[C@H]2[C@@H]3CCC4=CC(=O)C=C[C@]4(C)[C@@]3(F)[C@@H](O)C[C@@]21C` as the compound, how does the “activity change, negative = cytotoxicity” value read?
A: -14.8% [at 42.5 µM]
